Source: PubChem BioAssay AID463195 (Sanford-Burnham Center for Chemical Genomics, 2010)
The whole screen tested about 330,000 compounds, of which about 4,600 (1.4%) were called active. The full list was thinned out, with actives kept by preference. Values without a mark were called inactive.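 The calls were made as follows: active = inhibition of 40% or more at the single tested concentration; inactive = the rest.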

Test: wild-type TIM10 yeast growth inhibition – luminescence, uHTS, counter-screen for tim10-1 yeast inhibitor project, primary screen (AID 463195);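 also: wild-type TIM10 isogenic control strain grown at permissive 25 °C; 0% = DMSO yeast wells and 100% = minimal medium wells without yeast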
Conditions: S. cerevisiae TIM10 strain growth, BacTiter-Glo luminescence, 24 h; at 10 µM; hits give high values

SMILES	inhibition
COc1ccc(NC(=O)/C(C#N)=C\c2cc(OC)c(OCc3ccc(C(=O)O)cc3)cc2Br)cc1	26.4%
Cc1ccc(NC(=O)c2cc(-c3ccccc3O)n[nH]2)cc1C	0.905%
COc1ccc(Nc2cc(C)nc(-n3nc(C)cc3C)n2)cc1	42.6% (active)
N#Cc1ccc(C(=O)Nc2nc(-c3cccs3)c(C(=O)C(F)(F)F)s2)cc1	9.92%
O=C(OCC(=O)c1cccs1)c1ccc([N+](=O)[O-])o1	14.1%
O=C(NCCN1C(=O)S/C(=C\c2cccnc2)C1=O)c1cccc(OC(F)F)c1	43.2% (active)
COc1ccc(NC(=O)c2ccc(C#CC(C)(C)O)cc2)cc1	12%
CC1CCCN(c2ccc(C(=O)NCCc3ccccc3)cn2)C1 (stereo unspecified)	20.8%
CC(=O)c1c(OCC(=O)N(C)C2CCCCC2)ccc2c(C)cc(=O)oc12	5.61%
Nc1cccc(S(=O)(=O)Nc2ccc(SC(F)F)cc2)c1	15.6%
O=C(Nc1ccccc1)/C(=C\c1ccco1)NC(=O)c1ccco1	-2.56%
COC(=O)CN(c1cccc(C(C)=O)c1)S(C)(=O)=O	12.6%
CCN(CC)c1ccc(/C=N/NC(=O)c2cnccn2)c(O)c1	44.5% (active)
CC(C)Oc1ccc(S(=O)(=O)N2CCOCC2)cc1NC(=O)C1CCCC1	3%
O=C(Nc1ccc(NC(=O)c2cccs2)cc1)c1ccc2ccccc2c1	-15.3%
CC1=CC=CN2C1=NC(=O)CC2(C)C(=O)N(CC(=O)NC1CCCC1)c1ccccc1C (stereo unspecified)	-13.9%
COc1ccc(Nc2oc(-c3ccccc3Cl)nc2C#N)cc1	13.8%
CCN(CC)P(=O)(Nc1ccc(SC(F)F)cc1)c1ccc(N(C)C)cc1NC(=O)c1ccco1 (stereo unspecified)	19%
COc1ccc(N2CCN(C(=O)/C(C#N)=C/c3ccccc3)CC2)cc1	36%
O=C(CCC(=O)N1CCN(S(=O)(=O)c2ccccc2)CC1)NC1CCCc2ccccc21 (stereo unspecified)	8.6%
CCOC(=O)c1ccc2[nH]c3c(c2c1)CCCC3NC=O (stereo unspecified)	16.6%

SMILES	inhibition
CCCCn1c(N)c(N(CCOC)C(=O)c2cccc(S(=O)(=O)N3CCCCC3)c2)c(=O)[nH]c1=O	-2.98%
COC(=O)c1ccc(Oc2nc(Nc3ccc(F)cc3)nc(N3CCCC3)n2)cc1	-20.4%
Cc1cc(C)c(CN2CCN(C(=O)Cn3ccc(NC(=O)OCc4ccccc4)nc3=O)CC2)c(C)c1	14.5%
COc1ccccc1CNC(=O)COc1ccc(C)nc1[N+](=O)[O-]	9.85%
CCCN1CCn2c3c(c4cc(Br)ccc42)CCCC31 (stereo unspecified)	6.43%
CN1CCN(c2ccccc2NC(=O)COc2ccc(C3CCCCC3)cc2)CC1	40.4% (active)
CC(=O)Nc1cccc(OCC(=O)/C=C2\N(C)c3ccccc3C2(C)C)c1	14.8%
COC(=O)c1c(NC(=O)COc2ccc(Cl)cc2Cl)sc2c1CC(C)(C)NC2(C)C	41.3% (active)
CCc1ccc(C(CNc2nc(C(F)(F)F)nc3ccccc23)N(C)C)cc1 (stereo unspecified)	9.55%
C/C(=N/NC(=O)c1ccncc1)c1ccc2c(c1)OCO2	-3.5%
Cc1cc(C)cc(NC(=S)NCCc2c[nH]c3ccccc23)c1	40.6% (active)
COc1cccc(NC(=O)CSc2nccn(-c3ccc4c(c3)OCCO4)c2=O)c1	44.8% (active)
CC(C)(C)c1nnc(NC(=O)C2c3ccccc3Oc3ccccc32)s1	29.5%
CCCn1nc(C(=O)NNC(=O)CCOc2ccccc2OCC)c2ccccc2c1=O	13.7%
CCN(CC)C(=O)COc1coc(CN2CCN(Cc3ccccc3)CC2)cc1=O	16.8%
c1ccc(-c2ccnc3nc(-n4cccc4)nn23)cc1	14.7%
Cc1ccc(NC(=O)COC(=O)CN2CCCCCC2=O)c(C)c1	7.63%
CCN(CC)S(=O)(=O)c1ccc(N2CCCC2)c(NC(=O)c2ccc([N+](=O)[O-])o2)c1	28.1%
CCN1C(=NCC(C)C)N[C@@H](CCc2ccccc2)[C@H](C(=O)NCC(C)C)[C@H]1C	-3.76%
NC(=O)c1cc(S(=O)(=O)N2CCCC2)ccc1OCc1ccc(F)cc1	-5.53%
COc1cccc(OCC(O)CNC(=O)c2oc3c(C)c(C)ccc3c2C)c1 (stereo unspecified)	-2.72%

SMILES	inhibition
COC(C[C@@H]1O[C@@H]1C(=O)[C@H](C)OCc1ccccc1)OC	-11%
COc1ccccc1CNS(=O)(=O)c1cc(C(=O)NCc2ccccn2)c(Cl)cc1Cl	3.96%
CCC(C)N(C(=O)Cn1nc(C)c([N+](=O)[O-])c1C)C1CCS(=O)(=O)C1 (stereo unspecified)	2.63%
O=C(Nc1nnc(SCc2c(Cl)cccc2Cl)s1)C1CCCO1 (stereo unspecified)	43% (active)
COc1ccc(NC(=S)NCC2CCN(c3ccc(OC)cc3)C2)cc1 (stereo unspecified)	48% (active)
COc1ccccc1-c1n[nH]c2c1[C@H](C)CC[C@H]2C(C)C	56% (active)
Cc1ccc(-c2nn(C(C)(C)C)c3ncnc(N)c23)cc1	46.3% (active)
Cc1ccc(NNC(=O)c2c(F)cccc2Cl)cc1Cl	11.3%
O=C(NCc1ccccc1)C(c1ccco1)N(C(=O)c1csnn1)c1ccccc1F (stereo unspecified)	5.22%
COC(=O)c1ccc(S(=O)(=O)N2CCc3ccccc3C2)cc1	-8.05%
O=C(CSc1nncs1)NC1CCCc2ccccc21 (stereo unspecified)	-4.46%
O=C(/C=C/c1c(F)cccc1Cl)Nc1nn[nH]n1	0.073%
COc1ccccc1C(=O)CSc1cccc[n+]1[O-]	-4.59%
Cc1cccc(NC(=O)CN2CCN(CC(=O)NCC3(N4CCCCC4)CCCCC3)CC2)c1C	-26%
CCN(CC)S(=O)(=O)c1ccc(-c2cn3ccc(C)cc3n2)cc1	11.7%
COC(=O)Cc1ccc(NC(=S)NCc2ccc(Cl)cc2)cc1	28%
Cc1nc2sc(C(=O)c3ccccc3)c(N)c2c2c1CCCC2	41.5% (active)
O=C(NCCN1C(=O)S/C(=C\c2cccnc2)C1=O)c1ccc(S(=O)(=O)N2CCCC2)cc1	2.86%
O=C(CSc1cccc[n+]1[O-])c1ccc(-c2ccccc2)cc1	42% (active)
